For eight sequences, binding signal results are on record in PMC7862700, “An all-to-all approach to the identification of sequence-specific readers for epigenetic DNA modifications on cytosine”.

Assay in all cases: DAPPL (digital affinity profiling via proximity ligation, sequencing); 10 mM Tris-HCl pH 7.5, 50 mM NaCl, 1 mM DTT, 4% glycerol, room temperature, 30 min; GST-TFs on glutathione beads, 16-mer random dsDNA library, 0.1% formaldehyde crosslink after washing; high values mean tight binding
Conditions in all cases: protein: recombinant; tags: N-terminal GST; dsDNA, one strand shown

For one experiment, the target named is T1, ERF (Homo sapiens, UniProt P50548 1-548).
T1 sequence: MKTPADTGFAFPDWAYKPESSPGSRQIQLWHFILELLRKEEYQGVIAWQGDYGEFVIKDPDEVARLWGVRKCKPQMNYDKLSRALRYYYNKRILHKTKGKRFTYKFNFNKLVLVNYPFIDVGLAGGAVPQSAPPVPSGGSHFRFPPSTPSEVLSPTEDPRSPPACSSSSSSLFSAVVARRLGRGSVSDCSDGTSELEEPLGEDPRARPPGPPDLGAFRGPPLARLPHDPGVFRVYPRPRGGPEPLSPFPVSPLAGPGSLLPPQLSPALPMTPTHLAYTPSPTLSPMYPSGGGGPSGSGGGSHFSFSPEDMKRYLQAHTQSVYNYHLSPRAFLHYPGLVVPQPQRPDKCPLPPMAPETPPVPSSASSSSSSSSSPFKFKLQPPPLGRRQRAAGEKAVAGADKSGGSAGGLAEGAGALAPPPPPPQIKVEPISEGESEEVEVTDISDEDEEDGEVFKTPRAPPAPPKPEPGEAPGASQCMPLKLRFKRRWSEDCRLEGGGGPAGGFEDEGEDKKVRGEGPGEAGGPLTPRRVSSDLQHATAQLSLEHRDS
In outline: (§1)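 The binding signal reported is, for every hexamer, its read frequency for a factor over its read frequency for the tag-only sample. Reads came from pools of yeast-expressed, GST-fused human transcription factors on glutathione beads, barcoded with DNA and mixed with that sample, which were incubated with 200 nmole of a random double-stranded 16-mer DNA library in Tris/NaCl/DTT/glycerol buffer at room temperature for 30 min. After washing, the pools were crosslinked with 0.1% formaldehyde, proximity-ligated with BsaI/T4 ligase for 1 h at 37 °C, PCR-amplified and sequenced on an Illumina NextSeq500.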

A further experiment deals with T2, ETV3L (Homo sapiens, UniProt Q6ZN32 1-361).
T2 sequence: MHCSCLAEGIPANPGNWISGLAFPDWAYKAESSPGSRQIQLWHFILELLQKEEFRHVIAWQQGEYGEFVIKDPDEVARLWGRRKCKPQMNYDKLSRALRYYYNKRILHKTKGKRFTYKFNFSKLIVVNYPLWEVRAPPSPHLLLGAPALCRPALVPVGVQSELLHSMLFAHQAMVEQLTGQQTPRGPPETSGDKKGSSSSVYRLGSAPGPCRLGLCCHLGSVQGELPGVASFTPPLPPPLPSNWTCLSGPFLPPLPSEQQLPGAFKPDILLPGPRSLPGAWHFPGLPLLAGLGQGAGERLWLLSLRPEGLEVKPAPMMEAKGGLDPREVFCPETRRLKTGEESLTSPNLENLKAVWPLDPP
An outline of the steps: as §1

The next experiment deals with T3, ETS2 (Homo sapiens, UniProt P15036 1-469).
T3 sequence: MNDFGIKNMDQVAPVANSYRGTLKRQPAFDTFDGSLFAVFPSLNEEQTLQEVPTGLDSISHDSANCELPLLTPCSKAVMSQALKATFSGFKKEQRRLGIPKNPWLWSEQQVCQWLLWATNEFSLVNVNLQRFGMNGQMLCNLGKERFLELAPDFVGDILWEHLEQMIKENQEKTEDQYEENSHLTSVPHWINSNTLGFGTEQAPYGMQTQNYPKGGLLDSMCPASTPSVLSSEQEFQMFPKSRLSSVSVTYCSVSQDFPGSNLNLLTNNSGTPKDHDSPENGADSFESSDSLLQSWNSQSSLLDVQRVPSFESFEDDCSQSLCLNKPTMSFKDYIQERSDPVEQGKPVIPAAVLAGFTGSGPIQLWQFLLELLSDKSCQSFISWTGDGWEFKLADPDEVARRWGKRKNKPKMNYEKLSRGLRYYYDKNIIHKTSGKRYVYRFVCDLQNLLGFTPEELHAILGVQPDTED
In outline: as §1

The next experiment concerns the target T4, SPDEF (Homo sapiens, UniProt O95238 1-335).
T4 sequence: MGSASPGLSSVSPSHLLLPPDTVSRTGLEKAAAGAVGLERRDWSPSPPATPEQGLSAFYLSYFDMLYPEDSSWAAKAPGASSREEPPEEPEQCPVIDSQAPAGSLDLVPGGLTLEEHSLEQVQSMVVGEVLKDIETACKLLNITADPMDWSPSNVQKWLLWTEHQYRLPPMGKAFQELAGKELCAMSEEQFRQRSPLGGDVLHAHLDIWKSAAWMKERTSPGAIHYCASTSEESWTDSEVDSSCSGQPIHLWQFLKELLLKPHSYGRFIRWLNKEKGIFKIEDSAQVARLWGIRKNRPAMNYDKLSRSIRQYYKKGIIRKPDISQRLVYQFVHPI
In outline:
as §1

In the next experiment the target is T5, ETV7 (Homo sapiens, UniProt Q9Y603 1-341).
T5 sequence: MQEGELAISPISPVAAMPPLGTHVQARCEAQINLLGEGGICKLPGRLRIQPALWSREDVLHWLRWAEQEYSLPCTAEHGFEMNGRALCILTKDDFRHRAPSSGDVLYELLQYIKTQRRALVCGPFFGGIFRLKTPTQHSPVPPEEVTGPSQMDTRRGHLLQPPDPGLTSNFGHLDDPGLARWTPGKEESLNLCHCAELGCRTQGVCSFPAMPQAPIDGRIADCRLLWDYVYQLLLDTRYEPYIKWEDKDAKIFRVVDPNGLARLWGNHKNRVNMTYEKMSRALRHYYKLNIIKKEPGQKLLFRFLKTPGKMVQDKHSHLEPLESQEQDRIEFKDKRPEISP
An outline of the steps:
as §1

For the next experiment, the target named is T6, ELF5 (Homo sapiens, UniProt Q9UKW6-2 1-255).
T6 sequence: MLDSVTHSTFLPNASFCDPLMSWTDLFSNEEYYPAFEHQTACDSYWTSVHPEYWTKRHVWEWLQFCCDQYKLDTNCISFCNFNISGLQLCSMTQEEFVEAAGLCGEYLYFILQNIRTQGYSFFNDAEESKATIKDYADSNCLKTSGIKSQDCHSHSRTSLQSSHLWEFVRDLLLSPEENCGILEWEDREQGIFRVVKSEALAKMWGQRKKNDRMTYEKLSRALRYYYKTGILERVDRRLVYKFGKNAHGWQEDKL
An outline of the steps:
as §1

The target of another experiment is T7, ETV3 (Homo sapiens, UniProt P41162-2 1-143).
T7 sequence: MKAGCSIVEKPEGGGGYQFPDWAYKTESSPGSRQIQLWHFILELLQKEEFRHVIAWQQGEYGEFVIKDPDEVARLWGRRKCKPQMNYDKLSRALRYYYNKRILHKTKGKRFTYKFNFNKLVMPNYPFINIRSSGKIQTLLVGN
An outline of the steps:
as §1

Another experiment has as its target ETV6 (Homo sapiens, UniProt P41212 1-452). An outline of the steps:
as §1

Sequence of ETV6 (P41212 whole entry): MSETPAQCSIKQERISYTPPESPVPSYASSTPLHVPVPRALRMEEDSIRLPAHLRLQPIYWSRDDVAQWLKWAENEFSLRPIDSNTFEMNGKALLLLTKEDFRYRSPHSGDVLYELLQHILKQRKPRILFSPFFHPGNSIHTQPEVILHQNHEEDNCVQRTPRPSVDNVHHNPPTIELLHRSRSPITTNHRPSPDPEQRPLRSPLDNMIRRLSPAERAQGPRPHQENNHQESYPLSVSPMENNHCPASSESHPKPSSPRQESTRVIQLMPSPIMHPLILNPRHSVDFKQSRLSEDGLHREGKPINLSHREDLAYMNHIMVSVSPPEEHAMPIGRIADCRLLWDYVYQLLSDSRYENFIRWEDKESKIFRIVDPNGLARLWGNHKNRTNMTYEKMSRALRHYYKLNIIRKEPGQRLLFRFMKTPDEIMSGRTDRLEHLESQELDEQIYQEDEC

With TATTTG, the binding signal with ERF was 1.34 fold enrichment (6-mer frequency, TF over GST control); with ETV3L, 1.47 fold enrichment (6-mer frequency, TF over GST control); with ETS2, 1.41 fold enrichment (6-mer frequency, TF over GST control); with SPDEF, 1.32 fold enrichment (6-mer frequency, TF over GST control); with ETV7 it was 1.52 fold enrichment (6-mer frequency, TF over GST control); in the experiment with ELF5 it was 1.4 fold enrichment (6-mer frequency, TF over GST control). The binding signal with ETV3 was 1.47 fold enrichment (6-mer frequency, TF over GST control); in the experiment with ETV6 it was 1.45 fold enrichment (6-mer frequency, TF over GST control).
Turning to TTCTGA, the binding signal is 1.16 fold enrichment (6-mer frequency, TF over GST control) in the experiment with ERF; 1.35 fold enrichment (6-mer frequency, TF over GST control) with ETV3L; 1.43 fold enrichment (6-mer frequency, TF over GST control) in the experiment with ETS2; 1.38 fold enrichment (6-mer frequency, TF over GST control) with SPDEF; 1.19 fold enrichment (6-mer frequency, TF over GST control) with ETV7; 1.26 fold enrichment (6-mer frequency, TF over GST control) in the experiment with ELF5. In addition, the binding signal was 1.37 fold enrichment (6-mer frequency, TF over GST control) with ETV3 and 1.3 fold enrichment (6-mer frequency, TF over GST control) in the experiment with ETV6.
Consider GCCCTT, for which the binding signal in the experiment with ERF is 1.11 fold enrichment (6-mer frequency, TF over GST control); in the experiment with ETV3L it was 1.16 fold enrichment (6-mer frequency, TF over GST control); in the experiment with ETS2, 1.15 fold enrichment (6-mer frequency, TF over GST control); with SPDEF it was 1.26 fold enrichment (6-mer frequency, TF over GST control); in the experiment with ETV7, 1.07 fold enrichment (6-mer frequency, TF over GST control); with ELF5, 1.09 fold enrichment (6-mer frequency, TF over GST control). The binding signal was 1.14 fold enrichment (6-mer frequency, TF over GST control) in the experiment with ETV3 and 1.27 fold enrichment (6-mer frequency, TF over GST control) with ETV6.
With CAATAC, the binding signal is 1.38 fold enrichment (6-mer frequency, TF over GST control) with ERF; 1.3 fold enrichment (6-mer frequency, TF over GST control) with ETV3L; 1.22 fold enrichment (6-mer frequency, TF over GST control) with ETS2; 1.23 fold enrichment (6-mer frequency, TF over GST control) with SPDEF; 1.35 fold enrichment (6-mer frequency, TF over GST control) with ETV7; 1.18 fold enrichment (6-mer frequency, TF over GST control) with ELF5. The binding signal with ETV3 was 1.29 fold enrichment (6-mer frequency, TF over GST control); with ETV6, 1.22 fold enrichment (6-mer frequency, TF over GST control).
For the sequence GTTCCT, the binding signal is 1.49 fold enrichment (6-mer frequency, TF over GST control) with ERF; 1.71 fold enrichment (6-mer frequency, TF over GST control) with ETV3L; 1.75 fold enrichment (6-mer frequency, TF over GST control) with ETS2; 1.74 fold enrichment (6-mer frequency, TF over GST control) in the experiment with SPDEF; 1.67 fold enrichment (6-mer frequency, TF over GST control) with ETV7; 2.54 fold enrichment (6-mer frequency, TF over GST control) with ELF5. In addition, the binding signal is 1.88 fold enrichment (6-mer frequency, TF over GST control) with ETV3 and 1.82 fold enrichment (6-mer frequency, TF over GST control) with ETV6.
On to ATGTAA, for which the binding signal with ERF was 1.18 fold enrichment (6-mer frequency, TF over GST control); with ETV3L, 1.26 fold enrichment (6-mer frequency, TF over GST control); in the experiment with ETS2 it was 1.37 fold enrichment (6-mer frequency, TF over GST control); in the experiment with SPDEF it was 1.32 fold enrichment (6-mer frequency, TF over GST control); with ETV7, 1.26 fold enrichment (6-mer frequency, TF over GST control); with ELF5 it was 1.3 fold enrichment (6-mer frequency, TF over GST control). The binding signal with ETV3 was 1.32 fold enrichment (6-mer frequency, TF over GST control); with ETV6, 1.3 fold enrichment (6-mer frequency, TF over GST control).
As for TTCTTT, the binding signal with ERF was 1.08 fold enrichment (6-mer frequency, TF over GST control); in the experiment with ETV3L, 1.27 fold enrichment (6-mer frequency, TF over GST control); in the experiment with ETS2 it was 1.32 fold enrichment (6-mer frequency, TF over GST control); with SPDEF it was 1.08 fold enrichment (6-mer frequency, TF over GST control); in the experiment with ETV7, 1.24 fold enrichment (6-mer frequency, TF over GST control); with ELF5, 1.13 fold enrichment (6-mer frequency, TF over GST control). Also, the binding signal with ETV3 was 1.2 fold enrichment (6-mer frequency, TF over GST control); in the experiment with ETV6, 1.14 fold enrichment (6-mer frequency, TF over GST control).
In the case of ATCCTG, the binding signal with ERF was 1.28 fold enrichment (6-mer frequency, TF over GST control); in the experiment with ETV3L, 1.49 fold enrichment (6-mer frequency, TF over GST control); with ETS2, 1.56 fold enrichment (6-mer frequency, TF over GST control); in the experiment with SPDEF it was 2.47 fold enrichment (6-mer frequency, TF over GST control); with ETV7, 1.51 fold enrichment (6-mer frequency, TF over GST control); with ELF5, 1.84 fold enrichment (6-mer frequency, TF over GST control). For the same sequence, the binding signal in the experiment with ETV3 is 1.61 fold enrichment (6-mer frequency, TF over GST control); with ETV6 it was 1.48 fold enrichment (6-mer frequency, TF over GST control).
